How the values were obtained:
HCC1937 = assay: relative cell viability, compound + RSL3, vs DMSO (fraction of DMSO control); higher = less growth inhibition; details: 72 h
MDA-MB-231 = assay: as above; details: 72 h
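Further: breast cancer cell viability read out with the CCK-8 kit after co-treatment of each compound with the ferroptosis inducer RSL3.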

SMILES	relative cell viability (HCC1937)	relative cell viability (MDA-MB-231)
Cc1cc(C)c(S(=O)(=O)N(CCc2cccc(Br)c2)Cc2ccc(-c3cccc(S(C)(=O)=O)c3)cc2)c(C)c1 + COC(=O)c1ccc([C@H]2c3[nH]c4ccccc4c3C[C@H](C(=O)OC)N2C(=O)CCl)cc1 [RSL3]	0.636	0.475
CC(C)c1cc(C(C)C)c(CC(=O)NS(=O)(=O)Oc2c(C(C)C)cccc2C(C)C)c(C(C)C)c1 [Avasimibe] + COC(=O)c1ccc([C@H]2c3[nH]c4ccccc4c3C[C@H](C(=O)OC)N2C(=O)CCl)cc1 [RSL3]	0.322	0.511
COc1ccc(/C=C/c2cc(O)cc(O[C@@H]3O[C@H](CO)[C@@H](O)[C@H](O)[C@H]3O)c2)cc1 [Deoxyrhapontin] + COC(=O)c1ccc([C@H]2c3[nH]c4ccccc4c3C[C@H](C(=O)OC)N2C(=O)CCl)cc1 [RSL3]	0.532	0.693
C/C=C(\CC[C@@H](C)[C@H]1CC[C@H]2[C@@H]3CC=C4C[C@@H](O)CC[C@]4(C)[C@H]3CC[C@]12C)C(C)C [Fucosterol] + COC(=O)c1ccc([C@H]2c3[nH]c4ccccc4c3C[C@H](C(=O)OC)N2C(=O)CCl)cc1 [RSL3]	0.476	0.694
CC1CC(OC(=O)C(O)c2ccccc2)CC(C)(C)C1 (configuration not stated) [Cyclandelate] + COC(=O)c1ccc([C@H]2c3[nH]c4ccccc4c3C[C@H](C(=O)OC)N2C(=O)CCl)cc1 [RSL3]	0.808	0.638
CCCCCCCCCCC#CC#CCCCCCCCCC(=O)O [10,12-Tricosadiynoic acid] + COC(=O)c1ccc([C@H]2c3[nH]c4ccccc4c3C[C@H](C(=O)OC)N2C(=O)CCl)cc1 [RSL3]	0.4	0.634
